This is part of a sample that, as a whole, favours compounds with a hit. Of some 83,000 tested, about 20% had one in any assay.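 Cells were grown in 96-well plates and exposed to the test compound at a single concentration for 48 hours; results are reported as percent growth, with values below 10 considered active.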 Unmarked numbers belong to inactive results. The source made the active and inactive calls.
tested on: U251 CNS; assay: NCI-60 one-dose screen, 48 h (100 = growth as untreated, 0 = no growth, -100 = all killed); settings: 10 µM unless noted

Compound | growth
S=c1sc2c(Cl)nc(-c3cccnc3)nc2n1-c1ccccc1 | 7.95% (active)
C=C(C)[C@@H]1CC[C@]2(CO)CC[C@]3(C)[C@H](CC[C@@H]4[C@@]5(C)CC[C@H](NCO)C(C)(C)[C@@H]5CC[C@]43C)[C@@H]12 | -68.6% (active)
CN(C)Cc1ccc(O)c(C(=O)O)c1 | 93.3%
CCCn1cc2c(=O)nc3sc(Cc4ccccc4)c(C)n3c2n1 | 93.2%
CN(/C(N)=N/N=C/c1c2ccccc2cc2ccccc12)C1CCCCC1 | 48.3%
CC(=O)n1nc(C(=O)OC(C)(C)c2ccccc2)c2ccccc21 | 98.6%
CS(=O)(=O)c1ccc(-c2cnn3ccc(-c4cccc(S(=O)(=O)C5CC5)c4)nc23)cc1 | 68.7%
COc1ccc(/C=C(\C#N)n2nnc3ccc(Cl)cc32)cc1 | 61.7%
Oc1c(Br)cc(Br)c2ccc(Cn3cc(-c4ccc(C(F)(F)F)cc4)nn3)nc12 | 102%
Cc1sc2nc(NCCc3c[nH]c4ccc(Cl)cc34)[nH]c(=O)c2c1C | 32.3%
CCN1C(=S)N(c2ccccc2)C2NC(=S)N(/N=C/C=C/c3ccccc3OC)C21 (stereo not given) | 3.1% (active)
CCN(C)S(=O)(=O)Nc1cccc(Nc2ncnc3cc(NC(=O)CCl)ccc23)c1Cl | -77.4% (active)
Cn1c(I)c(C#CCO[Si](C)(C)C(C)(C)C)c(=O)[nH]c1=O | 109%
Nc1[nH]n2cc(-c3ccccc3)nc2c1N=Nc1ccc(S(N)(=O)=O)cc1 | 38.7%
COc1cc(OC)c(NC(=O)c2cc3ccccc3cc2O)cc1Cl | 17.7%
Cc1cn(-c2cc(NC(=O)c3cccc(C#Cc4cccc5[nH]nc(N)c45)c3)cc(C(F)(F)F)c2)cn1 | 43.7%
CCOC(=O)C/C(=N\Nc1cc(=O)[nH]c2ccc(Br)cc12)C(=O)OCC | 108%
CS(=O)(=O)Nc1cc(-c2ccc3ncnc(Nc4ccc5c(cnn5Cc5ccc(F)cc5)c4)c3c2)cnc1Cl | 37.2%
CCCCNC(=O)Oc1ccc(/C(=C(/C)Cc2ccc(OC)cc2)c2ccc(OCCN(CC)CC)cc2)cc1 | 59%
COc1ccc(-c2nc3c(ncc4ccc(=O)[nH]c43)s2)cc1 | 81.6%

Compound | growth
COc1c(C(=O)Nc2ccc(C)c(Br)c2)ccc2ccccc12 | 96.2%
O=C(Nc1nc2ccccc2s1)c1ccc(F)cc1 | 99.7%
CN(C)c1ccc(C(=O)OCCCCCCl)cc1 | 99.7%
Cn1ccnc1C(=O)/C=C/c1ccc(CC(=O)Nc2cc(C(F)(F)F)cc(C(F)(F)F)c2)cc1 | 40.8%
c1ccc(-c2oc(-c3ccccc3)c(CN3CCCCC3)c2CN2CCCCC2)cc1 | 25.2%
O=C1/C(=C/c2ccccc2Br)COc2ccc(O)cc21 | 46.1%
COc1ccc(/C=C/C(=O)c2cc3c(N)c(C(=O)Nc4cccc5ccccc45)sc3nc2C)cc1 | 45.3%
CC(C)c1ccc(C(=O)Nc2sc3c(c2C(N)=O)CCC(=O)C3)cc1 | -3.68% (active)
C=C(C)[C@@H]1CC[C@]2(C(=O)N3CCOCC3)CC[C@]3(C)[C@H](CC[C@@H]4[C@@]5(C)C/C(=C/c6ccncc6)C(=O)C(C)(C)[C@@H]5CC[C@]43C)[C@@H]12 | 55.7%
Cc1cn(-c2cc(NC(=O)c3cncc(C#Cc4cnc(N)c5ncccc45)c3)cc(C(F)(F)F)c2)cn1 | 85.7%
Nc1nc2ccccc2c2c1S(=O)(=O)c1ccc(Cl)cc1C2=O | 11.9%
CCC(=C(c1ccc(OCCN2CCCCC2)cc1)c1ccc(OCCN2CCCCC2)cc1)c1ccc(Cl)cc1 | -82.2% (active)
O=C1C(Cl)=C(Nc2ccc(S(=O)(=O)N3CCOCC3)cc2)C(=O)c2ccccc21 | 44.6%
COc1ccc(C/C(C)=C(\c2ccc(Cl)cc2)c2ccc(OCCN3CCCCC3)cc2)cc1 | 92.1%
COc1cc2c(cc1OC)C(C)N(S(N)(=O)=O)CC2 (stereo not given) | 114%
Cc1[nH]c(=O)[nH]c(=O)c1Br | 98.2%
Clc1cccc(Nc2ncnc3ccc(-c4cnc5[nH]ccc5c4)cc23)c1 | 72.9%
CCCCNC(=O)Oc1ccc(/C(=C(/C)Cc2ccc(OC)cc2)c2ccc(OCCN3CCCC3)cc2)cc1 | 41.3%
C#CCOC(=O)/C=C/c1cn(-c2ccccc2)nc1-c1ccc(OC)cc1 | 83.1%
COC(=O)[C@]1(C)CCC[C@]2(C)[C@H]3C[C@H]4C(C(C)C)=C[C@]3(CC[C@H]21)[C@@H]1C(=O)CC[C@H](OCCC#N)[C@@H]14 | 77.6%
